Bioassay records as filed in PubChem.
PLC-beta3 inh: human PLC-beta3 inhibitors, primary screen, biochemical, fluorescence | 1-phosphatidylinositol 4,5-bisphosphate phosphodiesterase beta-3 (Homo sapiens), Q01970 | Purified PLC-beta3, fluorogenic substrate | inhibition, % at 12.2 µM | 370,000 tested, 0.18% active | AID 720704, 2013; in the data active means inhibition above about 11%
ADAM17 inh: ADAM17 inhibitors, primary screen, biochemical, QFRET. Disintegrin and metalloproteinase domain-containing protein 17 (Homo sapiens), P78536. recombinant ADAM17, EDANS/DABCYL FRET peptide cleavage. inhibition, % at 6.95 µM. 370,000 tested, 0.83% active;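 active means inhibition above the mean of compounds lying between control limits plus 3 SD, set per campaign, cut at about 8.5% in these data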
PLC-gamma1 inh: PLC-gamma1 enzyme inhibitors, primary screen, biochemical, fluorescence, purified enzyme. 1-phosphatidylinositol 4,5-bisphosphate phosphodiesterase gamma-1 (Homo sapiens), P19174. fluorogenic substrate. inhibition, % at 12.2 µM. 370,000 tested, 0.84% active; in the data active means inhibition above about 9.5%
KLK7 zymogen act: proKLK7 zymogen activators, primary screen, biochemical, fluorescence intensity; Kallikrein-7 (Homo sapiens), P49862; purified proKLK7, EDANS-DABCYL substrate fluorescence; 100% is mature enzyme control, 0% vehicle; activation, % at 7 µM; 370,000 tested, 0.9% active;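 active means activation above the mean of all tested compounds plus 3 SD, computed per campaign excluding outliers beyond control limits, cut at about 13% in these data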
ADAM10 inh: human ADAM10 inhibitors, primary screen, biochemical, QFRET, HTS | Disintegrin and metalloproteinase domain-containing protein 10 (Homo sapiens), O14672 | recombinant ADAM10, EDANS/DABCYL FRET peptide cleavage, 3 h | inhibition, % at 7 µM | 370,000 tested, 0.62% active | AID 720582, 2013;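 active means inhibition above a per-campaign cutoff equal to the mean of compounds falling between control-based bounds plus 3 SD, cut at about 20% in these data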
proKLK7 act conf: proKLK7 zymogen activators, confirmation, biochemical, fluorescence intensity, triplicate | shares compounds with KLK7 zymogen act | purified proKLK7, EDANS-DABCYL substrate fluorescence; scaled: vehicle 0, mature enzyme 100 | activation, % at 7 µM | 3,200 tested, 68% active;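 active means activation, as change over the incubation, above the mean of all tested compounds plus 3 SD, cut at about 13% in these data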
EDANS-DABCYL int: EDANS-DABCYL substrate optical interference, artefact control for kallikrein-7 zymogen activator project, biochemical, fluorescence intensity, high throughput; 3,200 tested, 80% active; activation, % at 7 µM; no enzyme, 4 h; solvent 0%, active enzyme control 100%; shares compounds with KLK7 zymogen act;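 active means activation above the all-compound mean plus 3 SD, ignoring values outside control-based bounds, cut at about 4.8% in these data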;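 further: value is the 4 h activation minus the activation read at time zero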
Hits are given with their value; - = inactive; . = not tested or not shown. Hits are enriched below; roughly 2.9% of the tested compounds scored in any of these assays.

SMILES	PLC-beta3 inh	ADAM17 inh	PLC-gamma1 inh	KLK7 zymogen act	ADAM10 inh	proKLK7 act conf	EDANS-DABCYL int
O=S(=O)(c1ccccc1)N1CCN(C(=S)NC2CCCC2)CC1	-	-	-	-	-	.	.
Cc1ccc(C2C=C(c3ccc4c(c3)OCO4)Nc3ncnn32)cc1 (stereo not given)	-	-	-	15	-	-	9.2
Cn1c2nc(=O)[nH]c(=O)c-2cc2ccccc21	-	-	-	70	-	67	65
CCOc1cc(C2C(C#N)=C(N)OC3=C2C(=O)CC(C)(C)C3)cc([N+](=O)[O-])c1O (stereo not given)	-	-	-	-	-	.	.
C=CCNC(=S)Nc1cc(C)ccn1	-	-	-	-	-	.	.
CC(C)C[C@H](NC(=O)c1[nH]cnc1C(=O)N[C@@H](Cc1ccccc1)C(=O)OCc1ccccc1)C(=O)OCc1ccccc1	-	-	-	-	-	.	.
O=C(CCNC(=O)c1ccccc1Cl)Nc1cc(C(F)(F)F)ccc1Cl	-	-	-	-	-	.	.
O=C(/C=C/c1cccc(Br)c1)c1ccc2c(c1)OCO2	-	-	-	-	-	.	.
CCOc1cc(C(c2c(C)[nH][nH]c2=O)c2c(C)[nH][nH]c2=O)cc([N+](=O)[O-])c1O	-	-	-	-	-	.	.
Cc1cccn2cc(-c3c[nH]c4ccccc34)nc12	-	-	-	16	-	-	-
CC(=O)Oc1c(-c2ccco2)oc2ccccc2c1=O	-	-	-	13.9	-	21.4	18.8
COc1ccccc1Oc1c(C)oc2c(CN3CCN(C)CC3)c(O)ccc2c1=O	-	-	-	77	-	69	76
CN1CC=C2C(C#N)=C(N)C(C#N)(C#N)[C@H](c3cccc(Cl)c3)C2C1 (stereo not given in full)	-	-	-	13	-	34	35
COC(=O)c1ccc(Oc2c(C)oc3c(CN4CCN(C)CC4)c(O)ccc3c2=O)cc1	-	-	-	65	-	79	73
COc1cc2c(cc1OC)C(c1cc3cc(OC)c(OC)cc3[nH]c1=O)N(C(=O)C1CC1)CC2 (stereo not given)	-	-	-	-	-	.	.
CCOC(=O)N1CCC(N2CCCC(C(=O)c3ccc4cc(OC)ccc4c3)C2)CC1 (stereo not given)	-	-	-	68.9	-	-	-
COc1ccc(NCc2nnc(SCC(=O)Nc3nc(-c4ccccc4)cs3)n2-c2ccccc2)cc1	-	-	-	-	-	.	.
COc1ccc(OC)c(/C=N/NC(=O)CC2C(=O)NN=C2C)c1 (stereo not given)	-	-	-	77	-	45	39
COc1ccc2c(CC(=O)Nc3ccc(N4CCOCC4)cc3)coc2c1	-	-	-	-	-	.	.
Cc1ccc2nc(-c3ccc(NC(=O)Cc4cccs4)cc3)[nH]c2c1	-	-	-	52	-	-	-
O=c1nc2n(CCO)c3ccccc3cc-2c(=O)[nH]1	-	-	-	18	-	48	54
COc1ccccc1NS(=O)(=O)c1cccc(C(=O)N/N=C/c2ccc(NC(C)=O)cc2)c1	-	-	-	235.1	-	-	-
COc1cc(/C=C/c2cc[n+](C)cc2)ccc1OCC(=O)Nc1ccccc1	-	-	-	24	-	28	25
COc1ccc(-n2nnnc2C(c2cccc(OC)c2OC)N2CCN(C/C=C/c3ccccc3)CC2)cc1 (stereo not given)	-	-	-	-	-	.	.
COc1cccc(N(C)C(=O)[C@@H](C2CC2)[C@@H](O)c2ccc(Cl)cc2)c1	-	-	-	-	-	.	.
SMILES	PLC-beta3 inh	ADAM17 inh	PLC-gamma1 inh	KLK7 zymogen act	ADAM10 inh	proKLK7 act conf	EDANS-DABCYL int
Cc1ccc(-n2cc(CN3CCNC(=O)CC3)c(-c3ccc(F)cc3)n2)cc1	-	-	-	-	-	.	.
COc1ccc(-n2nc(C(=O)NCC(=O)NCc3ccccc3OC)c3ccccc3c2=O)c(OC)c1	-	-	-	-	-	.	.
Cc1cc(C)cc(Oc2coc3c(CN(C)C)c(O)ccc3c2=O)c1	-	-	-	71	-	69	80
Cc1ccc(S(=O)(=O)NCCc2cn3nc(C)c(C)nc3n2)cc1C	-	-	-	58	-	41	49
Oc1ccc(C[C@@H](CN2CCCC2CN2C(=S)NC[C@@H]2Cc2ccccc2)N2C[C@H](Cc3ccccc3)N(CC3CCCCC3)C2=S)cc1 (stereo not given in full)	-	-	-	-	-	.	.
Cn1c(=O)c(-c2ccccc2)cc2ccccc21	-	-	-	-	-	.	.
CC(C)Cc1nnc(NC(=O)c2cc(-c3ccncc3)nc3ccccc23)s1	-	-	-	-	-	.	.
Cc1c(NC(=S)NC(=O)c2cccc([N+](=O)[O-])c2)c(=O)n(-c2ccccc2)n1C	-	-	-	-	-	.	.
O=C(Nc1nc2c(s1)CCc1ccccc1-2)c1cccs1	-	-	-	14	-	-	15
Cc1ccccc1-c1cc2nc(C)c(C)c(=O)n2[nH]1	-	-	-	-	-	.	.
O=C(NCCc1ccc(Cl)cc1)C1CCN(S(=O)(=O)c2cccs2)CC1	-	-	-	-	-	.	.
COc1ccc(C(C)=O)c(OCC(=O)NCCC2=CCCCC2)c1	-	-	-	-	-	.	.
O=C(COC(=O)c1ccccc1SCC(=O)NC1CCS(=O)(=O)C1)NC1CCS(=O)(=O)C1 (stereo not given)	-	-	-	14	-	19	19
Nc1c(-c2ccccc2)c(CSc2nc3ccccc3[nH]2)nn1-c1cccc(Cl)c1	-	-	-	-	-	.	.
CCOc1cc(C2C3=C(CCCC3=O)N(CCC(=O)O)C3=C2C(=O)CCC3)ccc1OS(=O)(=O)c1ccc(C)cc1	-	-	-	19.8	-	29.8	32.0
Nc1ccc2nc(C3CCCCC3)[nH]c2c1	-	-	-	-	-	.	.
COc1ccc(CCNc2oc(COc3ccccc3F)nc2C#N)cc1OC	-	-	-	-	-	.	.
Cc1ccc(-c2cnc3cccnn23)cc1F	-	-	-	22.8	-	-	7.6
C1=C(c2ccccc2)Nc2ncnn2C1c1ccccc1 (stereo not given)	-	-	-	-	-	.	.
COc1cccc2[nH]c3c(N4CCC5(CC4)OCCO5)ncnc3c12	-	-	-	39	-	38	45
CC1(C)CC(=O)C2=C(C1)OC(N)=C(C#N)C2c1cc2c(cc1[N+](=O)[O-])OCO2 (stereo not given)	-	-	-	108	-	65	66
CC(C)C1Oc2cc3oc(=O)ccc3cc2C1=O (stereo not given)	-	-	-	35.1	-	29.0	27.1
CCN1CCN(Cc2c(O)ccc3c2O/C(=C\c2ccccc2)C3=O)CC1	-	-	-	41.5	-	25.1	39.3
O=[N+]([O-])c1cc(S(=O)(=O)C(F)(F)F)ccc1Sc1nc2ccccc2s1	-	-	-	-	-	.	.
